{
  "source": "PubChem BioAssay (Tox21)",
  "note": "Values without a mark were called inactive. The source made the active and inactive calls. The call rests on the fitted dose curve; in most records, active means well fitted activation curve with a large enough effect in the repeat runs; inconclusive means weak or mixed curves; inactive means flat fitted curve, though single readings scatter. On the % scale 0 is the no-effect control and ±100 the full control effect; potency means the concentration at half of the fitted maximal effect.",
  "data": [
    {"target": "KiSS-1 receptor (Homo sapiens) (UniProt Q969F8)", "sequence (Q969F8 whole entry, looked up)": "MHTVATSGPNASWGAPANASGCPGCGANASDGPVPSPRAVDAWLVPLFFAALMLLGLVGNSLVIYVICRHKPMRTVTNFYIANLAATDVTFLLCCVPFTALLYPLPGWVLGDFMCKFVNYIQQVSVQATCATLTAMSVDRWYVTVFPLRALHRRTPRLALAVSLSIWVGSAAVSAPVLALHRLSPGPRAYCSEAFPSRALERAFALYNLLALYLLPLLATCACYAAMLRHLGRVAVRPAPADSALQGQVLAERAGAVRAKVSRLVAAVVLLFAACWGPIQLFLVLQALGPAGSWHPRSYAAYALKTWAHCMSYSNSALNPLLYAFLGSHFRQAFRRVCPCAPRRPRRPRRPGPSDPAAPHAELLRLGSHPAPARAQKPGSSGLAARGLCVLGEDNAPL", "test": "Human kisspeptin (KISS1R) small molecule agonists, calcium flux assay in KISS1R-HEK293 cells (AID 1920064)", "settings": "KISS1R-HEK293, calcium flux fluorescence, agonist; series mostly up to 76.8 µM; activation: at the top concentration", "description": "National Center for Advancing Translational Sciences [NCATS]\nDivision of Preclinical Innovation [DPI]\nU.S. Environmental Protection Agency [EPA]\nNational Institutes of Environmental Health Sciences [NIEHS]\nNational Toxicology Program [NTP]\nU.S. Food and Drug Administration [FDA]\nKisspeptin and its receptor KISS1R play key roles in mammalian reproduction due to their involvement in the onset of puberty and control of the hypothalamic-pituitary-gonadal axis such as regulates GnRH release from the hypothalamus. The kisspeptin/KISS1R system also plays a direct role in peripheral organs (including the ovary, testis, uterus, and placenta) and is implicated in reproductive diseases such as miscarriage and polycystic ovary syndrome (PCOS). Abnormal KISS1R activity is associated with abnormal puberty, infertility, endometriosis, and hormone-dependent tumors. The KISS1 receptor (KISS1R, also called GPR54), a G-protein-coupled receptor (GPCR), acts (through phospholipase C) to increase intracellular inositol trisphosphate and then release intracellular calcium stores. Cell-based KISS1R-HEK293 assay is using HEK293 cells that have been genetically engineered to express the human KISS1R, which activity can be measured by calcium signaling. A compound/drug can activate (agonist) KISS1R that can be monitored by levels of intracellular calcium.\nKISS1R-HEK293 cells developed by Codex Corp contain human KISS1R gene, which was stably integrated into HEK 293 cells. The compound activation can be detected by fluorescence intensity via calcium flux assay. This cell line has been used to screen the Tox21 10K compound library to identify agonists of KISS1R.\nKISS1R-Hek293 cells were dispensed at 1500 cells/4uL/well in 1536-well black wall/clear bottom plates using a multidrop dispenser. After the assay plates were incubated at a 37 C/5% CO2 incubator for 18 hours, 4 microL of Calcium Dye Solution was added to each well. The plates were incubated at 37 C for 1 hour. And then 23 nL of compounds dissolved in DMSO, positive controls, or DMSO only was transferred to the assay plate by a pin tool station. The fluorescence intensity in the plates was measured using FDSS 7000EX kinetic plate reader with a filter set of Ex/Em=480/540 for 3 min at 1 sec intervals. Each test compound was measured at 15 concentrations and in triplicates.", "values": [
      {"smiles": "N[C@@H](Cc1ccc(O)cc1)C(=O)O", "activation": "0.301% [at 6.97 µM]"},
      {"smiles": "OC(CN1CCC(Cc2ccc(F)cc2)CC1)c1ccc(Cl)cc1", "note": "(stereo not given)", "activation": "0.543% [at 35.3 µM]"},
      {"smiles": "Cc1ccc(C(C)C)cc2c(C)ccc1-2", "activation": "0.0337% [at 35.3 µM]"},
      {"smiles": "COC(=O)c1nc(Cl)c(Cl)nc1N", "activation": "-0.11% [at 35.3 µM]"},
      {"smiles": "O=C(O)c1ccccc1C(=O)OCc1ccccc1", "activation": "0.355%"},
      {"smiles": "CCC(C)(C)C1CCC(O)CC1", "note": "(stereo not given)", "activation": "2%"},
      {"smiles": "Nc1ccn(C2CO[C@H](CO)O2)c(=O)n1", "note": "(stereo not given in full)", "Potency": "6.74 µM (active)"},
      {"smiles": "CCOC(=O)COc1ccc2c(c1)CC(NCC(O)c1cccc(Cl)c1)CC2", "note": "(stereo not given)", "activation": "10.2%"},
      {"smiles": "Cc1ccc(O)c([C@H](CCN(C(C)C)C(C)C)c2ccccc2)c1", "activation": "13.2% [at 35.3 µM]"},
      {"smiles": "CCC(C)(CCC(C)C)C(=O)[O-].CCC(C)(CCC(C)C)C(=O)[O-].[Zn+2]", "note": "(stereo not given)", "activation": "10.4%"},
      {"smiles": "C=C/C=C/C=C/CCCCC", "activation": "1.28% [at 15.8 µM]"},
      {"smiles": "COC(=O)[C@@H]1CC2=CC(=O)CC[C@]2(C)[C@@]23O[C@@H]2C[C@@]2(C)[C@@H](CC[C@@]24CCC(=O)O4)[C@H]13", "activation": "-0.747% [at 35.3 µM]"},
      {"smiles": "C/C=C(\\C)C(C)=O", "activation": "-1.11%"},
      {"smiles": "Nc1cc(Cl)c([N+](=O)[O-])cc1O", "activation": "0.161%"},
      {"smiles": "COc1cc(NS(=O)(=O)c2ccc(N)cc2)nc(C)n1", "activation": "-0.0475% [at 35.3 µM]"},
      {"smiles": "CCCCN1C(=O)[C@@H]([C@H](O)C2CCCCC2)NC(=O)C12CCN(Cc1ccc(Oc3ccc(C(=O)O)cc3)cc1)CC2", "activation": "-0.401%"},
      {"smiles": "CC1(C)CCC[C@]2(C)[C@H]3CCO[C@]3(C)CC[C@@H]12", "activation": "-0.211%"},
      {"smiles": "CCc1c(C(=O)NN2CCCCC2)nn(-c2ccc(Cl)cc2Cl)c1-c1ccc(Br)cc1", "activation": "0.0338%"},
      {"smiles": "CCCc1ccc(OCC(=O)N2CCN(C(=O)COc3ccc(CCC)cc3OC)CC2)c(OC)c1", "activation": "2.39% [at 35.3 µM]"},
      {"smiles": "Cc1[nH]cnc1C[C@H]1CCc2c(C)c3ccccc3n2C1=O", "activation": "1.23%"},
      {"smiles": "OC12N=C(c3ccccc3)SC1Cc1cc(Cl)ccc12", "note": "(stereo not given)", "activation": "5.22%"},
      {"smiles": "Fc1ccccc1[C@@H](F)COC1CCC(Nc2ncnc3[nH]ncc23)CC1", "note": "(stereo not given in full)", "activation": "3.57%"},
      {"smiles": "CCCCC=O", "activation": "-0.0521%"},
      {"smiles": "C=Cc1c(C)c2cc3[nH]c(cc4nc(cc5nc(cc1[nH]2)C(C)=C5CCC(=O)O)C(CCC(=O)O)=C4C)c(C)c3C=C", "activation": "8.09% [at 35.3 µM]"},
      {"smiles": "Cc1cc2c(cc1CC(=O)c1sccc1S(=O)(=O)Nc1onc(C)c1Cl)OCO2", "activation": "-2.23% [at 35.3 µM]"},
      {"smiles": "COc1nc(N)nc2c1ncn2[C@@H]1O[C@H](CO)[C@@H](O)[C@@H]1O", "activation": "-1.66% [at 35.3 µM]"},
      {"smiles": "COc1cccc(CCc2ccccc2OCC(CN(C)C)OC(=O)CCC(=O)O)c1", "note": "(stereo not given)", "activation": "-0.836% [at 35.3 µM]"},
      {"smiles": "COCCOc1cc2cc(C(=O)NC3CCN(C(C)C)CC3)n(CC(=O)Nc3ccc(Cl)cn3)c2cn1", "activation": "0.191%"},
      {"smiles": "C[C@@H]1C[C@H]2O[C@@]3(O[C@@H]2C(C)(C)O)[C@H](O)[C@@]2(C)[C@@H]4CC[C@H]5C(C)(C)[C@@H](O[C@@H]6OC[C@@H](O)[C@H](O)[C@H]6O)CC[C@@]56C[C@@]46CC[C@]2(C)[C@@H]13", "activation": "1.63% [at 35.3 µM]"},
      {"smiles": "CC1=C(C(=O)O)N2C(=O)[C@@H](NC(=O)[C@H](N)c3ccc(O)cc3)[C@H]2SC1", "activation": "0.875% [at 35.3 µM]"},
      {"smiles": "CS(C)=O", "activation": "0.379%"},
      {"smiles": "Cc1ccc(C(N)=O)cc1N", "activation": "-1.11%"},
      {"smiles": "C=Cc1ccc(S(=O)(=O)O)cc1", "activation": "-0.692%"},
      {"smiles": "NC(Cc1c[nH]c2ccccc12)C(=O)O", "note": "(stereo not given)", "activation": "0.21% [at 35.3 µM]"},
      {"smiles": "COc1ccc(S(=O)(=O)Nc2nnc(CC(C)C)s2)cc1", "activation": "-0.277% [at 35.3 µM]"},
      {"smiles": "CN(C)[C@@H]1C(=O)C(C(N)=O)=C(O)[C@@]2(O)C(=O)C3=C(O)c4c(O)cccc4C[C@H]3C[C@@H]12", "activation": "-0.726% [at 35.3 µM]"},
      {"smiles": "Cc1ccc(O)c(C(=O)c2ccccc2)c1", "activation": "1.64%"},
      {"smiles": "Nc1ccn([C@H]2CS[C@@H](CO)O2)c(=O)n1", "activation": "-0.24%"},
      {"smiles": "COc1ccc2c(c1)c(CC(=O)OC/C=C(\\C)CC/C=C(\\C)CCC=C(C)C)c(C)n2C(=O)c1ccc(Cl)cc1", "activation": "-0.474% [at 35.3 µM]"},
      {"smiles": "CCCC(C)C(=O)O", "note": "(stereo not given)", "activation": "-1.71%"}
    ]}
  ]
}
